# Laboratory results from PubChem BioAssay (NCATS).
# Inconclusive results are not listed. Entries that show only a call come without a potency. Unmarked numbers belong to inactive results. Activity calls are given as the source filed them. Unless noted, calls come from the whole dose curve.
# Assays:
# [1] = qHTS for Inhibitors of the Functional Ribonucleoprotein Complex (vRNP) of Lassa (LASV) Arenavirus: LASV Primary Screen - GLuc reporter signal (AID 1347082; calls by dose curve; tested in HEK293 reporter line; note: nearly all actives have a fitted effect of over 60% in size; for activity change, negative = inhibition: series mostly up to about 57 µM)
# [2] = qHTS for Inhibitors of the Functional Ribonucleoprotein Complex (vRNP) of Lassa (LASV) Arenavirus: Viability assay - alamar blue signal for LASV Primary Screen (AID 1347083; calls by dose curve; tested in HEK293 reporter line; note: nearly all actives have a fitted effect of over 80% in size; for activity change, negative = reduced viability: series mostly up to about 57 µM)
# [3] = qHTS for Inhibitors of the Functional Ribonucleoprotein Complex (vRNP) of Lymphocytic Choriomeningitis Arenaviruses (LCMV): Viability assay - alamar blue signal for LCMV Primary Screen (AID 1347085; calls by dose curve; tested in HEK293 reporter line; note: nearly all actives have a fitted effect of over 80% in size; for activity change, negative = lower viability: series mostly up to about 57 µM)
# [4] = molecular target: Nucleoprotein (Lymphocytic choriomeningitis virus (strain Armstrong)) (UniProt P09992); assay: qHTS for Inhibitors of the Functional Ribonucleoprotein Complex (vRNP) of Lymphocytic Choriomeningitis Arenaviruses (LCMV): LCMV Primary Screen - GLuc reporter signal (AID 1347086); note: nearly all actives have a fitted effect of over 70% in size; for activity change, negative = inhibition: series mostly up to about 57 µM
# Nucleoprotein (Lymphocytic choriomeningitis virus (strain Armstrong)), sequence (P09992 whole entry, looked up): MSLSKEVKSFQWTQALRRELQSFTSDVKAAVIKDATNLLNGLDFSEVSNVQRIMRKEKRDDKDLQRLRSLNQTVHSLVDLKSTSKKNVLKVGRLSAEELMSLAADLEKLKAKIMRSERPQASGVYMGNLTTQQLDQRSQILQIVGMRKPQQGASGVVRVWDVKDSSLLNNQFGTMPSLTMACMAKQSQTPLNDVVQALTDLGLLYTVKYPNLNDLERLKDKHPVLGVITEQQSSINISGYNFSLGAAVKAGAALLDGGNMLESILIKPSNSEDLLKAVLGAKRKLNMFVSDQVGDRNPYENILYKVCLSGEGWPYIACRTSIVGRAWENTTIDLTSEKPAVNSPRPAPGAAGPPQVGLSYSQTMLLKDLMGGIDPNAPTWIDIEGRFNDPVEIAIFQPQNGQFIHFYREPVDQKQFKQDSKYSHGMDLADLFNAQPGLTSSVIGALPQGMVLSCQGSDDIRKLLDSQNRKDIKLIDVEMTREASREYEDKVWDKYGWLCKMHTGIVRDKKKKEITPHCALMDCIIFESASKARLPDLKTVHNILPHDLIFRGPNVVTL
# Potency is the fitted concentration of half-maximal effect.
SMILES,Potency [1],Potency [2],Potency [3],Potency [4],"activity change, negative = inhibition [1]","activity change, negative = reduced viability [2]","activity change, negative = lower viability [3]","activity change, negative = inhibition [4]"
Nc1nc2c(ncn2[C@@H]2O[C@H](COP(=O)(O)OP(=O)(O)O)[C@@H](O)[C@H]2O)c(=O)[nH]1,inactive,inactive,inactive,inactive,–,–,–,–
CCC[C@H]1C[C@H](C(=O)N[C@@H]([C@@H]2O[C@@H](SC)[C@@H](O)[C@@H](O)[C@@H]2O)[C@H](C)Cl)N(C)C1,inactive,inactive,inactive,inactive,–,–,–,–
CC(C)(COP(=O)(O)OP(=O)(O)OC[C@H]1O[C@@H](n2cnc3c(N)ncnc32)[C@H](O)[C@@H]1OP(=O)(O)O)[C@H](O)C(=O)NCCC(=O)NCCS,inactive,inactive,inactive,inactive,–,–,–,–
CC(C=CC(O)=C1C(=O)CNC1=O)=C[C@@H](C)C1OC2(C)OC(C(=O)C3O[C@@]32C)C1C (stereo not given in full),inactive,inactive,inactive,inactive,–,–,–,–
CC(=O)C1CCC2C3CCC4=CC(=O)C=CC4(C)C3C(=O)CC12C (stereo not given),inactive,inactive,inactive,inactive,–,–,–,–
CC(=O)Nc1ccccc1O,inactive,inactive,inactive,inactive,–,–,–,–
CCCCCCCCCCCCOC(C)=O,inactive,inactive,inactive,inactive,–,–,–,–
CCCC(=O)OCCC(C)CCC=C(C)C (stereo not given),inactive,inactive,inactive,inactive,–,–,–,–
COc1ccc(C2Sc3ccccc3N(CCN(C)C)C(=O)C2OC(C)=O)cc1 (stereo not given),inactive,inactive,inactive,inactive,–,–,–,–
CCCCC[C@H](O)C=C[C@H]1[C@H](O)CC(=O)[C@H]1CCCCCCC(=O)O,inactive,inactive,inactive,inactive,–,–,–,–
CC(C)=CCc1c(O)cc(O)c2c1OC(c1ccc(O)cc1)CC2=O (stereo not given),inactive,inactive,inactive,inactive,–,–,–,–
C=CC(C)(C)O[C@@H]1O[C@H](CO)[C@@H](O)[C@H](O)[C@H]1O,inactive,inactive,inactive,inactive,–,–,–,–
COc1cc(-c2oc3cc(O)cc(O)c3c(=O)c2O[C@@H]2O[C@H](CO)[C@@H](O)[C@H](O)[C@H]2O)cc(OC)c1O,inactive,inactive,inactive,inactive,–,–,–,–
C[C@H]1C[C@H]2[C@@H]3CCC4=CC(=O)C=C[C@]4(C)[C@@H]3C(=O)C[C@]2(C)[C@@]1(O)C(=O)CO,inactive,inactive,inactive,inactive,–,–,–,–
C=C(C)C(O)COc1c2occc2c(OC)c2ccc(=O)oc12 (stereo not given),inactive,inactive,inactive,inactive,–,–,–,–
COc1cc(/C=C/c2ccccc2)cc(OC)c1,inactive,inactive,inactive,inactive,–,–,–,–
C/C(=C/CCC(C)[C@H]1CC[C@@]2(C)C3=C(CC[C@]12C)[C@@]1(C)CCC(=O)C(C)(C)[C@@H]1CC3)C(=O)O (stereo not given in full),inactive,inactive,inactive,inactive,–,–,–,–
CCC(=O)OCC(=O)[C@@]1(OC(=O)CC)[C@@H](C)C[C@@H]2[C@H]3CCC4=CC(=O)C=C[C@]4(C)[C@@]3(F)[C@@H](O)C[C@@]21C,inactive,inactive,inactive,inactive,–,–,–,–
CC1=CCC(C(C)C)=CC1,inactive,inactive,inactive,inactive,–,–,–,–
O=c1ccc2ccc(O[C@@H]3O[C@H](CO)[C@@H](O)[C@H](O)[C@H]3O)c(O)c2o1,inactive,inactive,inactive,inactive,–,–,–,–

SMILES,Potency [1],Potency [2],Potency [3],Potency [4],"activity change, negative = inhibition [1]","activity change, negative = reduced viability [2]","activity change, negative = lower viability [3]","activity change, negative = inhibition [4]"
CC(=O)OCC(=O)[C@@]1(O)CC[C@H]2[C@@H]3CCC4=CC(=O)CC[C@]4(C)[C@@H]3C(=O)C[C@@]21C,inactive,inactive,inactive,inactive,–,–,–,–
C=CCCC[C@@H]1OC(=O)CNC(=O)C([C@@H](C)CC)NC(=O)[C@@H]2CCCN2C(=O)C([C@@H](C)CC)OC(=O)[C@H](Cc2ccccc2)N(C)C(=O)[C@H](C(C)C)NC(=O)C1(C)C (stereo not given in full),inactive,inactive,inactive,inactive,–,–,–,–
CCCCCCCCCCCCCCCCC,inactive,inactive,inactive,inactive,–,–,–,–
CCCCCCCCCOC(C)=O,inactive,inactive,inactive,inactive,–,–,–,–
CCc1cnn2c(NCc3ccc[n+]([O-])c3)cc(N3CCCC[C@@H]3CCO)nc12,109 nM (active),38.5 nM (active),38.5 nM (active),48.5 nM (active),–,–,–,–
CC1(C)C=Cc2c(c3c(c4c(=O)c(-c5ccc(O)cc5)coc24)OC(C)(C)CC3)O1,inactive,inactive,inactive,inactive,–,–,–,–
C[C@H](CCC(=O)NCC(=O)O)[C@H]1CC[C@H]2[C@@H]3[C@H](O)C[C@@H]4C[C@H](O)CC[C@]4(C)[C@H]3C[C@H](O)[C@]12C,inactive,inactive,inactive,inactive,–,–,–,–
CC1=C[C@H](O)CC(C)(C)[C@H]1/C=C/C(C)=C/C=C/C(C)=C/C=C/C=C(C)/C=C/C=C(C)/C=C/C1=C(C)C[C@@H](O)CC1(C)C,inactive,inactive,inactive,inactive,–,–,–,–
CC1(C)C=C2[C@H]3CC[C@@H]4[C@@]5(C)CCC(=O)C(C)(C)[C@@H]5CC[C@@]4(C)[C@]3(C)CC[C@@]2(C(=O)O)CC1,inactive,inactive,inactive,inactive,–,–,–,–
O=C1NC(=S)NC1=Cc1ccc(O)cc1,inactive,inactive,inactive,inactive,–,–,–,–
C=CC(=O)N1CCc2ccc(-n3c(=O)ccc4cnc5ccc(-c6cnn(C)c6)cc5c43)cc21,inactive,inactive,inactive,inactive,–,–,–,–
CC(C)NC[C@@H](C(=O)N1CCN(c2ncnc3c2[C@H](C)C[C@H]3O)CC1)c1ccc(Cl)cc1,968 nM (active),243 nM (active),485 nM (active),863 nM (active),–,–,–,–
CCCCC/C=C\C/C=C\C[C@H](O)/C=C/C=C\CCCC(=O)O,–,–,–,–,6.73% [at 0.757 µM],15% [at 0.757 µM],7.12% [at 0.757 µM],11.5% [at 0.757 µM]
CC(C)(O)[C@H](O)Cc1cc2ccc(=O)oc2cc1O[C@@H]1O[C@H](CO)[C@@H](O)[C@H](O)[C@H]1O,inactive,inactive,inactive,inactive,–,–,–,–
O=C1N[C@@H](Cc2cnc[nH]2)C(=O)N2CCC[C@@H]12,inactive,inactive,inactive,inactive,–,–,–,–
COc1cc2nc3occc3c(OC)c2cc1OC,inactive,inactive,inactive,inactive,–,–,–,–
CCCCCC(C)O (stereo not given),inactive,inactive,inactive,inactive,–,–,–,–
Cc1c(O)cccc1C(=O)N[C@@H](CSc1ccccc1)[C@H](O)CN1C[C@H]2CCCC[C@@H]2C[C@@H]1C(=O)NC(C)(C)C,inactive,inactive,inactive,inactive,–,–,–,–
CC(C)c1onc(-c2c(Cl)cccc2Cl)c1COc1ccc(C=Cc2cccc(C(=O)O)c2)c(Cl)c1,inactive,inactive,inactive,inactive,–,–,–,–
COc1ccc(C[C@@H]2c3cc(O)c(OC)cc3CCN2C)cc1O,inactive,inactive,inactive,inactive,–,–,–,–

SMILES,Potency [1],Potency [2],Potency [3],Potency [4],"activity change, negative = inhibition [1]","activity change, negative = reduced viability [2]","activity change, negative = lower viability [3]","activity change, negative = inhibition [4]"
O=C(NC[C@H](O)c1ccccc1)c1ccccc1,inactive,inactive,inactive,inactive,–,–,–,–
O=C1c2ccccc2-n2c1nc1ccccc1c2=O,inactive,inactive,inactive,447 nM (active),–,–,–,–
C=CC(C)(CCC=C(C)C)OC(=O)C(C)C (stereo not given),inactive,inactive,inactive,inactive,–,–,–,–
C[C@]12CCC3=C4CCC(=O)C=C4CC[C@@H]3[C@H]1CC[C@@]2(O)CC#N,inactive,inactive,inactive,inactive,–,–,–,–
O=C(O)C=C(Br)Br,inactive,inactive,inactive,inactive,–,–,–,–
CC(C)=CCc1c(-c2ccc(O)cc2O)oc2cc3c(c(O)c2c1=O)C=CC(C)(C)O3,inactive,inactive,inactive,inactive,–,–,–,–
COC(=O)c1ccc(N2CC3CNC(=O)C2(C(=O)OC)N3C)cc1 (stereo not given),inactive,inactive,inactive,inactive,–,–,–,–
COC(=O)c1c(C)cc(O)c(C)c1O,inactive,inactive,inactive,inactive,–,–,–,–
C/C(=C\COc1c2ccoc2cc2oc(=O)ccc12)CCC(O)C(C)(C)O (stereo not given),inactive,inactive,inactive,inactive,–,–,–,–
C[C@@H](O)CCC[C@H](O)/C=C/[C@H]1[C@H](O)CC(=O)[C@@H]1C/C=C\CCCC(=O)O,–,–,–,–,-72.5% [at 5.82 µM],-134% [at 5.82 µM],-144% [at 5.82 µM],-73.7% [at 5.82 µM]
NCCC(=O)c1ccccc1N,inactive,inactive,inactive,inactive,–,–,–,–
CCc1nccc2c1[nH]c1ccccc12,inactive,inactive,inactive,inactive,–,–,–,–
CNCCO,inactive,inactive,inactive,inactive,–,–,–,–
CCCCCCCC(=O)C(C)C(=O)N(C)[C@H](Cc1ccc(OC)cc1)C(=O)N(C)[C@H](C(N)=O)C(C)C (stereo not given in full),inactive,inactive,inactive,inactive,–,–,–,–
C/C=C(/C)C(=O)O[C@@H]1[C@H](OC(=O)C=C(C)C)c2c(ccc3ccc(=O)oc23)OC1(C)C,inactive,inactive,inactive,inactive,–,–,–,–
CN1CC(O)C(O)C(O)C1CO (stereo not given),inactive,inactive,inactive,inactive,–,–,–,–
CCC(=O)NC[C@H](Cc1ccc(OCCc2nc(-c3ccccc3)oc2C)cc1)NC(C)=CC(=O)c1ccc(C(F)(F)F)cc1,inactive,inactive,inactive,inactive,–,–,–,–
Cc1cc(=O)c2c(O)c(O)ccc2o1,inactive,inactive,inactive,inactive,–,–,–,–
O=C(O)c1cccc(Br)c1,inactive,inactive,inactive,inactive,–,–,–,–
CCCCc1nc2ccccc2[nH]1,inactive,inactive,inactive,inactive,–,–,–,–
